# This excerpt belongs to a sample that is enriched for hits.
# TDP1 cell noCPT – qHTS for Inhibitors of human tyrosyl-DNA phosphodiesterase 1 (TDP1): qHTS in cells in absence of CPT | DT40 Tdp1-/- hTDP1 cells, no CPT, ATP luminescence, 48 h | Potency, µM (doses to about 46.2 µM), for inactives: at the highest dose activity change, negative = growth inhibition, hits mostly inhibitors | actives 15% (n = 420,000) | AID 686978, 2013; note: potency is the fitted concentration of half-maximal effect; nearly all actives have a fitted effect of over 55% in size
#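 Compound effects on proliferation are scored in DT40 Tdp1-/-;hTDP1 cells in the absence of CPT. ATP levels (CellTiter-Glo luminescence) are recorded after a ≥48 hr, 37 °C incubation.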
# 12-LOX inh – inhibitors of human 12S-lipoxygenase ALOX12 | AID 1671190 | actives 1.1% (n = 580,000) | Potency, µM (series often up to 108 µM), inactives show at the top dose activity change, negative = inhibition, hits mostly inhibitors | purified 12hLO, xylenol orange hydroperoxide absorbance; note: potency is the fitted concentration of half-maximal effect
# Target sequence (P18054 whole entry, looked up): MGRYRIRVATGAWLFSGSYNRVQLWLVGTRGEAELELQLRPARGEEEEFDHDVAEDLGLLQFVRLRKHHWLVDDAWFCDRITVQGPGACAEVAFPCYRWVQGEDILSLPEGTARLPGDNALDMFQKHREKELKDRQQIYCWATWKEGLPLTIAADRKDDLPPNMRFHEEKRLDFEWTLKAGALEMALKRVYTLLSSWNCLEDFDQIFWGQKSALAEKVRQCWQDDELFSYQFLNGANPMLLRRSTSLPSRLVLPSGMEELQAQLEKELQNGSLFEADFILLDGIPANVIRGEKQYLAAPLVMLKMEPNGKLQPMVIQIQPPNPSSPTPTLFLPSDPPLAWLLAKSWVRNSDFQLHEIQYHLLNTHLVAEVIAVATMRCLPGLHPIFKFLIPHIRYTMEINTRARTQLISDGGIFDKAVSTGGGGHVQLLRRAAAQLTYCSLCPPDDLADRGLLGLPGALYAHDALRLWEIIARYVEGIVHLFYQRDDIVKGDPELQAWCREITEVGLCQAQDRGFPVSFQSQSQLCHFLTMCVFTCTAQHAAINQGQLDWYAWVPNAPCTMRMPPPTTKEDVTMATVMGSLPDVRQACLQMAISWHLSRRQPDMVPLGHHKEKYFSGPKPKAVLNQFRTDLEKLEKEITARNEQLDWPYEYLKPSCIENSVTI
#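 Purified human 12hLO (150 nM final) in 25 mM Hepes, 0.01% Triton X-100, pH 7.0 was preincubated 15 min at room temperature with compound. Then 40 uM arachidonic acid was added, 30 min. Hydroperoxide was read by Fe-XO absorbance ratio 573/405 nm.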
# TDP1 cell CPT – DT40-hTDP1 cell growth loss with CPT; chicken DT40 Tdp1-/-;hTDP1 cells + 20 nM CPT, ATP luminescence, 48 h; Potency, µM (doses to about 46.2 µM), inactives show at the top dose activity change, negative = growth inhibition, usual class: inhibitors; actives 12% (n = 420,000); AID 686979; note: potency is the fitted concentration of half-maximal effect; nearly all actives have a fitted effect of over 55% in size
#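 Chicken DT40 Tdp1-/- cells stably complemented with human TDP1 were seeded at 400 cells/well in medium containing 20 nM camptothecin, exposed to pin-transferred compounds, and grown at 37 °C for at least 48 hr. Viability was read as ATP luminescence.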
# HT1080-NT tox – kills 2HG-producing HT-1080-NT fibrosarcoma cells | HT-1080-NT fibrosarcoma viability, CellTiter-Glo ATP luminescence, 48 h | Potency, µM (highest dose often 46.1 µM), for inactives: at the highest dose activity, negative = less viability, hits mostly cytotoxic | actives 1.6% (n = 360,000) | AID 686970;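 note: NT is the 2HG producing partner of a matched IDH1 knockdown line; potency is the fitted concentration of half-maximal effect; 0% = DMSO-treated cells and -100% = media-only wells without cells; nearly all actives have a fitted effect of over 55% in size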
#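 Toxicity toward the 2HG-producing NT line was scored as %Activity, normalised to DMSO and no-cell wells, from CellTiter-Glo luminescence after 48 hours' treatment.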
# IL-1B inflam inh – inhibitors of inflammasome signaling (IL-1 beta secretion) | actives 4.7% (n = 360,000) | AID 743279 | activity change, % at 57.5 µM | THP-1 LPS/ATP IL-1B secretion, AlphaLISA, 16 h; hits give low values; in the data active = activity change below about -50%; inconclusive = mostly about -30% to -49%
#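 Secreted IL-1B measured by AlphaLISA bead assay after 16 h compound exposure of THP-1 cells; compounds (final up to 57.5 uM) added 1 h before LPS (250 ng/mL) and ATP (1.25 mM) stimulation; lower signal means less secretion.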
# HT1080 IDH1KD tx – toxicity to HT-1080 IDH1 knockdown cells (counter line); HT-1080 IDH1 knockdown viability, ATP luminescence, 48 h; Potency, µM (highest dose often 46.1 µM), without a hit: at the top dose activity, negative = toxicity, most hits filed as cytotoxic; actives 2% (n = 360,000); AID 686971;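 note: potency is the fitted concentration of half-maximal effect; 0% = DMSO wells and -100% = cell-free medium wells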
#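 Knockdown cells (IDH1KD HT-1080) received compounds 2 h after plating at 750 cells/well and were kept 48 h at 37 °C in 5% FBS RPMI. A CellTiter-Glo luminescence read gave % activity for curve fitting.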
# Active calls of the source: *; ? = inconclusive; / = no result shown; [ ] = remark or other dose. Unless noted, calls come from the whole dose curve; as a rule, active = well fitted curve in the direction sought with a large enough effect; inconclusive = small, poorly fitted or top-dose-only effect, or another doubt; inactive = no such curve, though single readings can be large; an effect the other way counts as inactive or inconclusive. Unless noted, % is set by controls: 0 for no effect and ±100 for the full control effect.
SMILES,TDP1 cell noCPT,12-LOX inh,TDP1 cell CPT,HT1080-NT tox,IL-1B inflam inh,HT1080 IDH1KD tx
O=C(NN=Cc1cccc2ccccc12)C(=O)NN=Cc1cccc2ccccc12,15µM*,-11%,?,-2%,-20,7%
COc1ccc(-c2cnc3n[nH]c(-c4ccc(F)cc4C)c3n2)cc1,/,39%[176 µM],/,/,/,/
CC(=O)Oc1ccc(OC(C)=O)c2c1CC(C)=C(C)C2,13µM*,16%,13µM*,1%,-27,-5%
COc1ccc(-c2coc3cc(O)cc(O)c3c2=O)cc1,?,?,?,-6%,-3,-5%
COc1ccc(Cn2c(CNS(=O)(=O)c3ccc(C)c(C)c3)nc3cccnc32)cc1,-25%,1%,-26%,/,/,/
O=C(c1ccc2c(c1)OCCO2)N1CCc2[nH]nc(-c3ccccc3F)c2C1,/,40%,/,/,/,/
N#CC1CCN(C(=O)c2nc(-c3cccc(C(F)(F)F)c3)c3ccccn23)CC1,/,15%,/,/,/,/
CN(CC1CCN(CCc2ccc(F)cc2)CC1)C1CCC1,/,5%,/,/,/,/
COCCN(Cc1cc2ccc(C)cc2n2nnnc12)Cc1nnnn1C(C)(C)C,?,1%,0%,8%,-18,5%
CCCCOc1ccc(CN2C[C@@H]3C(=O)N(C)C(=O)[C@@H]3C2)cc1,/,50%,/,/,/,/
Cc1nc(NC(=O)c2ccc(OCC(C)C)cc2)sc1Cc1ccc2c(c1)OCO2,16µM*,-12%,?,-15%,-12,?
c1ccc(-c2csc(Nc3nc(N4CCOCC4)nc(N4CCOCC4)n3)n2)cc1,10µM*,0%,?,0%,?,-7%
O=C1CCCN1C1CCN(S(=O)(=O)c2ccccc2)CC1,/,40%[176 µM],/,/,/,/
CC1CCN(CC(=O)Nc2ccc(Cl)cc2[N+](=O)[O-])CC1,?,-6%,?,22%,-6,19%
CC1=NS(=O)(=O)N(C)C=C1C(=O)OCc1nc(Cc2ccc(C)cc2)no1,/,43%,/,/,/,/
COc1ccc(C(=O)c2c(N)c(C(=O)Nc3ccccc3C)c3ccccn23)cc1,/,0%,/,/,/,/
CCN1CCN(c2ncc3c(n2)CCN(Cc2sccc2C)C3)CC1,23µM*,?,?,/,/,/
Nc1nc2ccccc2cc1C(=O)NCCCCc1ccccc1,1.6µM*,/,2.1µM*,?,52,?
COc1ccc(C(=O)C2CCCN(Cc3csc(C(C)=O)c3)C2)c(OC)c1 (stereo not drawn),/,16%,/,/,/,/
N#C/C(=C\c1ccc([N+](=O)[O-])cc1)c1ccccn1,23µM*,-14%,?,0%,-73*,-6%
CCCc1nnc(NC(=O)CCS(=O)(=O)c2ccccc2)s1,5.2µM*,-4%,2.3µM*,-27%,-58*,-4%
COc1ccc(-c2ccc3oc(-c4ccc(OC)cc4)c(C#CCO)c3c2)cc1,?,?,23µM*,21µM*,?,16µM*
O=C(Nc1ccc([N+](=O)[O-])cc1)NN1CCCCCC1,15µM*,-3%,23µM*,-1%,-99*,1%
COC(/C(=N/O)c1ccc(Cl)cc1)c1ccccc1 (stereo not drawn),23µM*,-29%,?,?,-15,?
C=CCNC(=O)/C(C#N)=C\c1cc(Cl)c(O)c(OCC)c1,-2%,4%,-1%,-8%,10,8%
SMILES,TDP1 cell noCPT,12-LOX inh,TDP1 cell CPT,HT1080-NT tox,IL-1B inflam inh,HT1080 IDH1KD tx
N#Cc1ccc(OCCSC2=NCCS2)cc1,/,11%,/,/,/,/
OC(COc1ccccc1)CN(Cc1ccccc1)CC(O)COc1ccccc1 (stereo not drawn),21µM*,-3%,16µM*,?,-53*,?
COC(=O)C1=C(C)N=C2SC=C(CC(=O)NCc3ccco3)N2C1c1cccc(OC)c1 (stereo not drawn),/,67%,/,/,/,/
Cc1ccc(S(=O)(=O)NN=CC=CC=NNS(=O)(=O)c2ccc(C)cc2)cc1,?,4µM*,?,14%,-4,6%
COC(CNC(=O)c1cnn2c(C)c(Cc3ccccc3)c(C)nc12)OC,16µM*,45%,?,-2%,?,-9%
COc1cc(C(=O)Nc2ccc(N(C)C)cc2)cc(OC)c1OC,?,-36%,21µM*,?,-9,?
Fc1ccccc1CSc1nnc(-c2cnccn2)n1Cc1ccco1,-24%,-20%,-6%,0%,?,15%
CN(c1ccc(C(=O)N/N=C/c2cccc([N+](=O)[O-])c2)cc1)S(=O)(=O)c1ccccc1,?,-4%,8.2µM*,-21%,-10,?
CN(C)c1ccc(/C=N/OC(=O)Nc2ccccc2Cl)cc1,15µM*,42%,8.2µM*,0%,-18,-6%
COc1ccccc1Cn1c(CNS(=O)(=O)c2ccc(CC(C)C)cc2)nc2cccnc21,13µM*,0%,21µM*,/,/,/
CC(CNC(=O)C1CCN(C(=O)c2ncn3c2COC(c2ccccc2)C3)CC1)c1ccccc1 (stereo not drawn),/,30%,/,/,/,/
CC(=O)c1sc(NC(=O)c2nn(CC(C)C)c(=O)c3ccccc23)nc1C,/,-21%,/,/,/,/
CCOc1ccccc1CNS(=O)(=O)c1ccc2c(c1)oc(=O)n2C,-5%,4µM*,?,8%,-17,11%
CCN(Cc1ccc(C)o1)C(=O)C(C)n1ccnc1C(C)C (stereo not drawn),/,3%,/,/,/,/
O=C(NCC1CCCO1)c1ccccc1NS(=O)(=O)c1cc([N+](=O)[O-])ccc1Cl (stereo not drawn),?,-15%,15µM*,-11%,32,-7%
COc1cc(-c2ccc3oc(-c4cccc(C)c4)c(C#CC4(O)CCCCC4)c3c2)cc(OC)c1OC,16µM*,-22%,16µM*,-10%,-63*,-22%
COC(=O)c1sc(NC(=O)COc2ccc(C)cc2)nc1C,-15%,-7%,-21%,5%,-63*,0%
COc1ccc(OC)c(S(=O)(=O)NCC(c2cccs2)N2CCc3ccccc3C2)c1 (stereo not drawn),?,-11%,16µM*,-11%,3,-12%
O=C(CSCc1coc(-c2ccc(Cl)cc2)n1)N1CCCCC1,/,11%,/,/,/,/
CCOc1cc(S(=O)(=O)NCc2ccc(OC)cc2)c(OCC)cc1-n1cnnn1,2.1µM*,-20%,4.1µM*,13µM*,28,8.9µM*
Cc1ccccc1[C@H]1[C@@H](C(=O)NC(CO)CO)C[C@@](C)(C(=O)O)N1C,/,-3%,/,/,/,/
COc1ccc(-c2csc(N(CCCN3CCOCC3)C(=O)c3ccco3)n2)cc1,16µM*,?,18µM*,-22%,?,-13%
